Measured values as given in PubChem BioAssay (NCATS).

Each molecule was assayed against Nicotinamide N-methyltransferase (Homo sapiens) (UniProt P40261) (assay: Confirmatory Screen for Target Class Profiling of Small Molecule Inhibitors of Methyltransferases (AID 1745852)). Conditions: MTase-Glo luminescence, SAH detection, recombinant enzyme; measured here: NNMT max response; stronger effect = lower value.
Chain of Nicotinamide N-methyltransferase (Homo sapiens) (P40261 whole entry, looked up): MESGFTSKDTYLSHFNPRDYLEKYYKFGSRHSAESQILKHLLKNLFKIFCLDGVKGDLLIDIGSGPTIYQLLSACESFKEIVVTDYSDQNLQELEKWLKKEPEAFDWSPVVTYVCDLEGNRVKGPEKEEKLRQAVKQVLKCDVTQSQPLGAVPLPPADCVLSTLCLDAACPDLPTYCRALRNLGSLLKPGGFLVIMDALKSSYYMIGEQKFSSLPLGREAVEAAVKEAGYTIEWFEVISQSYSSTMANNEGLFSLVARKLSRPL

Compared with `CCCCCCCOc1cc2c(cc1/C(C)=C/c1ccc(C(=O)O)cc1)C(C)(C)CCS2(=O)=O`, `CCCCCc1ccc(/C=C/C(=O)Nc2cc(Cl)ccc2C(=O)O)cc1` is higher in activity: -71.1% for the first, -47.8% for the second.

Compared with `COc1cc2c(cc1-c1c(C)noc1C)ncc1[nH]c(=O)n(C(C)c3ccccn3)c12` (configuration not stated), `COc1cc2c(cc1OC)CN(C(=O)/C=C/c1c(-c3ccccc3)n(C)c3ncccc13)CC2` is lower in activity: -29.4% for the first, -30.5% for the second.

First: CCC(CC)C(c1ccc(Nc2nc3ccccc3s2)cc1)n1cncn1 (configuration not stated)
Second: N#C/C(=C1\Nc2ccccc2S1)c1ccnc(NCCc2cccnc2)n1
The activity of the first is higher: -14.5% for the first, -43.4% for the second.

Going from `COc1cc2c(NC3CCN(C(C)C)CC3)nc(N3CCC(F)(F)CC3)nc2cc1OCCCN1CCCC1` to `Cc1cc2c(N3CCCC3)nc(N3CCCC3)nc2n1C`, the activity falls from -8.4% to -27.1%.

First: Fc1ccc(N2CCCCC2)c(NC(=S)c2ccncc2)c1
Second: Cc1cn(CCN2CCN(c3ccccc3-c3cc(C#N)cc(C(=O)NCCCN4CCCC4)c3)CC2)c2ccccc12
The activity of the first is lower: -9.58% for the first, -4.29% for the second.

Going from `c1cc(NC2CCNCC2)nc(-c2cnc3ccccn23)c1` to `Cc1cc(N2CCOCC2)ccc1Nc1nc(NC2CCCCC2)c2[nH]cnc2n1`, the activity falls from -8.81% to -20.9%.

Going from `COc1ccc(N(C(=O)Nc2c(C)cccc2C)c2cc(Nc3ccc(N4CCN(C)CC4)cc3)ncn2)c(OC)c1` to `C=CC(=O)Nc1ccc(CN2C(=O)N(c3cc(OC)cc(OC)c3)Cc3cnc(Nc4ccc(N5CCN(C)CC5)cc4)nc32)cc1`, the activity rises from -36.9% to -1.46%.

Going from `Cc1ccc(CNc2ncnc3ccc(-c4ccc(CO)o4)cc23)o1` to `COc1ccc2nc3n[nH]c(C)c3c(NCCOCCO)c2c1`, the activity falls from -7.73% to -38.5%.

In the case of `Cc1ccc(C)c(-c2cc(C(F)(F)F)nn2-c2ccc(S(N)(=O)=O)cc2)c1`, the activity is reported as -48.6%.
